The values that follow come from paper PMC13423814.

The target in this experiment is HNRNPC (UniProt P07910). The note with it: DSSO, in cells.

As to HNRNPR, O43390, the cross-linked residues result is “K374 - K8”.
